A selection: hits, their analogues and other compounds. The true share with any hit is near 21%.
CHX counter: affects cycloheximide protein synthesis inhibition readout, counter-screen; max response, %; 300,000 tested, 12% active; AID 2314; cell reporter, cycloheximide protein synthesis inhibition counterscreen; in the data active = max response mostly above about 13%, no sharp cut-off; inactive = mostly below about 14%; also: read at 38.3 µM for the half of the compounds with a filed dose; 0% is about no effect
Pf growth 48h: inhibits P. falciparum growth in the first generation, 48 h. P. falciparum luciferase growth in erythrocytes, 48 h. 310,000 tested, 5.9% active. Potency, µM (top dose mostly 28.7 µM), without a hit: at the top dose activity change, negative = inhibition, most hits filed as inhibitors; also: potency is read from the fitted curve at half-maximal effect; % is scaled to controls: 0 for no effect and ±100 for the full control effect
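Growth was read as firefly luciferase luminescence after a 48 h, 37 C, 5% CO2 exposure of compounds to reporter-bearing P. falciparum cultures (0.1% parasitemia, 2% hematocrit final) in Albumax-supplemented RPMI 1640.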
Shiga inhibitor: Shiga toxin inhibition | Vero cells, Shiga toxin protein synthesis inhibition reporter | inhibition, % at 38.7 µM | 290,000 tested, 9.2% active | AID 2315; in the data active = inhibition mostly above about 28%, no sharp cut-off; inactive = mostly below about 43%; also: 0% is about no effect
Sm TGR inh: inhibitors of Schistosoma mansoni thioredoxin glutathione reductase | Potency, µM (top dose mostly 114 µM), for the others: at the top dose activity change, negative = inhibition, usual class: inhibitors | AID 485364 | purified TGR, DTNB reduction, TNB absorbance 405 nm | 360,000 tested, 3% active; also: potency is read from the fitted curve at half-maximal effect; % is scaled to controls: 0 for no effect and ±100 for the full control effect; nearly all actives have a fitted effect of over 60% in size
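Kinetic colorimetric format: TGR-catalysed, NADPH-driven DTNB reduction monitored via TNB absorbance. Enzyme dispensed at 20 nM; compound exposure 15 min at room temperature before reaction start.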
Pf growth 96h: P. falciparum growth inhibition at 96 hours; P. falciparum luciferase reporter growth, 96 h; Potency, µM (series often up to 28.7 µM), for the others: at the top dose activity change, negative = inhibition, hits mostly inhibitors; 320,000 tested, 6.9% active; also: potency is read from the fitted curve at half-maximal effect; % is scaled to controls: 0 for no effect and ±100 for the full control effect
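Two-generation exposure (96 h) targets delayed-death phenotype. Reporter parasites carrying integrated firefly luciferase, in red cells at 2% hematocrit and 0.05% parasitemia final, kept at 37 C, 5% CO2; luminescence loss indicates inhibition.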
NS1 function inh: blocks influenza NS1 protein function; 270,000 tested, 0.4% active; Potency, µM (doses to about 46.1 µM), without a hit: at the highest dose activity, positive = more growth; AID 2326; calls by dose curve; also: potency is read from the fitted curve at half-maximal effect; actives are rising curves; nearly all actives have a fitted effect of over 50% in size
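OD600 was taken as the measure of yeast growth restored by compound in an NS1-expressing S. cerevisiae strain. Cells had been washed out of glucose medium and diluted 1:100 into galactose -URA medium, pH 6.0.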
Starred values were filed as active, the others as inactive; ? = inconclusive; / = not tested or not shown; ! = not active in a repeat. Unless noted, calls follow the shape of the dose curve; as a rule, active = well fitted curve in the direction sought with a large enough effect; inconclusive = small, poorly fitted or top-dose-only effect, or another doubt; inactive = no such curve, though single readings can be large; an effect the other way counts as inactive or inconclusive.

SMILES	CHX counter	Pf growth 48h	Shiga inhibitor	Sm TGR inh	Pf growth 96h	NS1 function inh
Nc1cc(=O)[nH]c(SCC(=O)Nc2nc3ccc([N+](=O)[O-])cc3s2)n1	0.7	17.3%	3.4	/	4.0%	5.2%
CCOc1ccc(NC(=O)CCn2cccn2)cc1	/	/	/	-2.9%	/	/
CCn1c(SCC(=O)Nc2ccc3c(c2)OCCO3)nnc1C1CC1	-3.1	28.2%	17.2	-3.3%	8.5%	1.5%
COC(=O)c1sc(NC(=S)NC(=O)c2ccccc2)nc1C	26.1*	59.0%	-8.5	-23.3%	?	-3.8%
Cc1cc(C)cc(N(CC(=O)NC(C)C)C(=O)CCC(=O)Nc2ccccn2)c1	-0.8	-11.9%	-7.0	-21.7%	?	9.9%
Cc1ccc(C)c(NC(=S)Nc2ncccc2C)c1	35.7*	39.6%	134.2*	-22.5%	?	-75.1%
O=C(NC(Cc1ccccc1)c1nc2ccccc2[nH]1)c1cccc([N+](=O)[O-])c1 (stereo not given)	8.6	?	8.1	1.4%	11.7µM*	-5.6%
COc1ccc(C2CC(c3c(-c4ccccc4)c4cc(Cl)ccc4[nH]c3=O)=NN2C(=O)CCC(=O)O)cc1 (stereo not given)	-0.8	?	-4.8	3.0%	13.5%	17.9%
CCN(c1ccccc1)S(=O)(=O)c1ccc(C(=O)N(CCCN(C)C)c2nc3cc4c(cc3s2)OCO4)cc1	2.8	-58.9%	-21.2	-5.9%	-7.8%	10.9%
COc1ccc(-c2cc(C(F)(F)F)n3ncc(C(=O)NCc4ccco4)c3n2)cc1	4.9	?	-20.2	44.7µM*	0.0%	-6.9%
COc1ccc(CCn2c(=N)c(C(=O)NC3CCCC3)cc3c(=O)n4ccccc4nc32)cc1OC	-0.5	4.15µM*	2.2	-8.8%	3.29µM*	-6.7%
COc1ccc(C(=O)Nc2ccccc2C(=O)NCCN2CCOCC2)cc1	13.3	-0.2%	35.8	?	/	-0.9%
COC1CCN(C(=O)C2CCC(=O)N(C3CCCCCC3)C2)CC1 (stereo not given)	36.5*	2.1%	51.9*	-8.0%	2.7%	9.1%
COc1ccc2nc(/C=N/NC(=O)CCNC(=O)OC(C)(C)C)ccc2c1	35.3*	?	62.1*	-2.7%	-3.9%	-9.4%
COC(=O)c1sc(NC(=S)NC(=O)c2cc(OC)c(OC)c(OC)c2)nc1C	-1.4	7.6%	-7.4	-25.4%	0.0%	14.8%
Clc1cc(Cl)c(OCC#CI)cc1Cl	/	?	/	/	13.5µM*	/
Cc1cc(NC(=O)c2ccccc2)n(-c2ccccc2)n1	0.8	-6.1%	-1.9	14.8%	1.85µM*	1.6%
O=S(=O)(c1cccc(S(=O)(=O)N2CCN(c3ncccn3)CC2)c1)N1CCOCC1	-0.9	-23.7%	-1.7	-20.6%	11.7µM*	-2.1%
COC(=O)/C(=C1/Oc2cc(C)oc(=O)c2S1)C(F)(F)F	12.1	?	19.8	-3.6%	?	-19.7%
O=S(=O)(c1ccccc1)N1CCN(CCO)CC1	-0.2	20.3%	-6.8	-25.8%	?	-6.5%
Cc1ccc(C(=O)COC(=O)c2cnccn2)cc1[N+](=O)[O-]	-1.5	-9.5%	-17.9	-1.0%	?	2.8%
CCOc1ccc(/C(O)=C2/C(=O)C(=O)N(CCCn3ccnc3)C2c2cccs2)cc1Cl (stereo not given)	46.7*	-10.7%	63.1*	?	?	-4.4%
Cc1ccc(NC(=O)N(Cc2ccco2)Cc2cc3cc(C)cc(C)c3nc2Cl)cc1	26.7*	?	48.2*	-0.3%	?	?
COc1ccc(C(=O)Oc2cc(N)n(S(=O)(=O)c3ccc(C)cc3)n2)cc1	-3.0	16.8%	-17.7	-0.7%	?	12.3%
CC1CCCCN1C(=O)Nc1ccccc1Cl (stereo not given)	-2.5	59.3%	48.3	/	-2.5%	1.0%
SMILES	CHX counter	Pf growth 48h	Shiga inhibitor	Sm TGR inh	Pf growth 96h	NS1 function inh
CC(=O)c1sc2nc(-c3ccco3)ccc2c1N	31.6*	171.8%	75.8*	0.891µM*	266.8%	-2.7%
COC(=O)c1ccc(NC(=O)Nc2ccc([N+](=O)[O-])cc2)cc1	-0.1	?	-7.1	0.9%	-7.3%	8.3%
CCOC(=O)[C@H]1[C@H]2COc3cc(OC)ccc3[C@@H]2N2C(=O)c3cc(OC)ccc3NC(=O)[C@@]12C	/	1.31µM*	/	4.6%	6.57µM*	/
CCOc1ccc(NC(=O)CC2C(=O)N(CC)C(=S)N2NC(=O)c2ccncc2)cc1 (stereo not given)	-1.4	-12.8%	19.9	2.7%	6.6%	?
CCN(CC)S(=O)(=O)c1cc(NC(=O)C(C)Nc2ccccc2N2CCOCC2)ccc1C (stereo not given)	3.5	?	35.9	-1.4%	7.38µM*	/
COc1ccc(C(=O)NC2CC2)cc1OC1CCN(Cc2ccccc2O)CC1	-0.7	?	-9.2	1.6%	132.6%	-4.5%
CCCc1ccc(/C=C2\C(=O)c3ccccc3C(O)=C2C(=O)OCC)cc1	19.9*	4.65µM*	-3.4	8.91µM*	?	0.8%
Cc1nc2cc(-c3ccc(Cl)cc3)nn2c(C)c1CCC(=O)NCc1ccco1	12.3	/	14.9	-24.0%	-17.4%	-8.7%
NC(=O)CSc1nc2cc(Cl)ccc2c(=O)n1C1CCCCC1	-2.0	-5.2%	14.1	-1.6%	?	5.2%
Cc1occc1C(=O)Nc1ccccc1	27.5*	/	32.6*	/	/	/
Cc1ccc(-c2nnn(CC(=O)N3CCCCC3)n2)o1	17.7*	64.7%	71.2*	6.0%	2.0%	/
O=C(Nc1ccc(Cl)cc1)N1CCCN(c2ccc(C(F)(F)F)cc2[N+](=O)[O-])CC1	-1.1	?	-0.7	5.1%	?	0.3%
Cc1cccc(N2CCN(C(=O)NC3CCCCC3)CC2)c1C	11.2	43.1%	14.7	5.9%	0.0%	4.4%
CCOc1ccc2nc(NC(NC(=O)CC)(C(=O)OC)C(F)(F)F)sc2c1 (stereo not given)	-2.0	-18.9%	-14.7	6.8%	-6.5%	-47.2%
Cc1ccc2c(=O)c(C(=O)c3ccc(F)cc3)cn(CC(=O)NCCc3ccccc3)c2n1	/	/	/	6.6%	/	/
COc1cc(/C=C2\CCC/C(=C\c3ccc(O)c(OC)c3)C2=O)ccc1O	42.2*	9.28µM*	76.3*	?	5.36µM*!	-0.8%
Cc1[nH]c2ccccc2c1/C=N/Nc1ccc(F)cc1F	31.3*	?	30.0*	50.1µM*	?	1.3%
CCc1ccc(-c2cn(C3CCCCC3)c(=S)[nH]2)cc1	18.3*	-24.7%	64.8	-0.3%	?	/
Cc1ccc(C)c(OCc2cc(C(=O)N3CC[C@H](O)C3)no2)c1	34.4*	5.7%	92.1*	-7.7%	55.3%	-4.1%
C=CCNC1=C(Cl)C(=O)N(c2ccccc2Cl)C1=O	-4.5	3.1%	9.3	44.7µM*	/	-12.6%
O=[N+]([O-])c1ccccc1Nc1nc(-c2cccnc2)cs1	25.7*	?	/	1.9%	?	-29.2%
CCC(=O)N1CCc2cc(CNC(=O)Nc3ccc(OC)cc3OC)ccc21	/	/	/	0.8%	/	/
Cn1c(=O)c2c(=O)cc(NNC(=O)CC#N)[nH]c2n(C)c1=O	-2.9	-1.8%	20.7	/	-14.8%	4.7%
